This is an account of results in PubChem BioAssay (NCATS).

Each structure is given as a SMILES string. Several values for one entry are separate records, joined by “and”; a condition that tells them apart may be missing. Equal entries are not always repeated. Inconclusive results are not listed. Activity calls are given as the source filed them. Unless noted, the call rests on the fitted dose curve. Non-standard residues stand in square brackets, D forms with d. Residues, ends and D or L forms follow the SMILES beside them. Orn = NCCC[C@H](N)C(=O)O

Assay [1] in a line: qHTS assay for small molecule agonists of retinoid X receptor alpha signaling (AID 588544). The settings on record: HEK293T RXRa-UAS-bla, beta-lactamase reporter, 18 h; 530 nm emission. On the technique in general: Quantitative high-throughput screening tests each substance at several concentrations.
In assay [2] the target is Retinoic acid receptor RXR-alpha (Homo sapiens) (UniProt P19793). Described as above. The settings on record: HEK293T RXRa-UAS-bla, beta-lactamase reporter, 18 h; series mostly up to 76.7 µM.
Assay [3] concerns the target Thyroid hormone receptor beta (Homo sapiens) (UniProt P10828). Nature of the assay: qHTS assay for small molecule agonists of thyroid hormone receptor beta signaling (AID 588545).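 Further: 0% = DMSO only and 100% = 10 nM T3.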 Particulars: TR-UAS-bla GripTite HEK 293, beta-lactamase ratio, agonist mode, 18 h, percent of T3 response, DMSO as zero; series mostly up to 76.7 µM. The essentials: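 TR-UAS-bla GripTite HEK 293 cells (2500/well, medium with 2% charcoal/dextran FBS) were treated in agonist mode for 18 h at 37 C, titrated. Beta-lactamase was read by CCF4 ratio after 2 h; normalized to 10 nM T3 (100%) and DMSO, Hill-fitted for EC50 and efficacy.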

Assay [4] can be described thus: qHTS assay for small molecule antagonists of retinoid X receptor alpha signaling (AID 588546; active means well fitted inhibition curve with a large enough effect in the signal ratio, with a control signal flat, not every such curve was filed as active; the % refers to the signal ratio;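 further: cells stimulated with 9-cis-retinoic acid as agonist; on the % scale 0 is the no-effect control and ±100 the full control effect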). The settings on record: HEK293T RXRa-UAS-bla, beta-lactamase ratio, antagonist mode; measured here: W530 green channel, cytotoxicity proxy. The method in brief:
(§1)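 Beta-lactamase reporter inhibition, read as CCF4 fluorescence ratio (ex 405, em 460/530 nm) after 2 h at RT. HEK293T UAS-bla cells, 2500/well, were stimulated with 9-cis-RA at 500 or 100 nM final alongside test compound for 18 h at 37 C.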

In assay [5] the target is Retinoic acid receptor RXR-alpha (Homo sapiens) (UniProt P19793). Described as above. Particulars: HEK293T RXRa-UAS-bla, beta-lactamase ratio, antagonist mode. The essentials: as §1
Assay [6] concerns the target Thyroid hormone receptor beta (Homo sapiens) (UniProt P10828). The experiment in a line: qHTS assay for small molecule antagonists of thyroid hormone receptor beta signaling (AID 588547; active means well fitted inhibition curve with a large enough effect in the signal ratio, with a control signal flat, not every such curve was filed as active; the % refers to the signal ratio;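 further: cells stimulated with 0.4 nM T3 agonist during compound exposure; on the % scale 0 is the no-effect control and ±100 the full control effect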). The settings on record: TR-UAS-bla HEK293, beta-lactamase ratio, antagonist mode, 18 h. The essentials: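 Inhibition of T3-driven (0.4nM final) beta-lactamase reporter activity was measured over 0.59 nM to 92 uM compound after 18 h at 37 C. The cells were GripTite HEK293 TR-UAS-bla in charcoal/dextran-stripped serum, with CCF4 ratio read-out and IC50 from Hill fits.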

Assay [7] addresses Voltage-gated inwardly rectifying potassium channel KCNH2 (Homo sapiens) (UniProt Q12809). Nature of the assay: qHTS Assay for Small Molecule Inhibitors of the Human hERG Channel Activity (AID 588834; active means well fitted inhibition curve with a large enough effect;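 further: top concentration of the series differs between compounds; on the % scale 0 is the no-effect control and ±100 the full control effect; lower thallium flux fluorescence means stronger hERG block; nearly all actives have a fitted effect of over 50% in size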). Particulars: U2OS BacMam hERG, FluxOR thallium flux fluorescence; series mostly up to 46.1 µM. The method in brief:
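Step 1: BacMam hERG transduction of U2OS, 4 hrs RT. Step 2: overnight 37 °C, plate 2000 cells/well, 4 hr. Step 3: FluxOR load, compound 10 min, stimulate, read fluorescence.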

For assay [8], the target named is Vitamin D3 receptor (Homo sapiens) (UniProt P11473). Nature of the assay: qHTS assay for small molecule antagonists of vitamin D receptor signaling (AID 588541).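 Further: receptor activated by calcitriol during compound treatment; on the % scale 0 is the no-effect control and ±100 the full control effect.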 Particulars: HEK293T VDR-UAS-bla, beta-lactamase ratio, antagonist mode; series mostly up to 76.7 µM. The method in brief: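 Antagonist-mode beta-lactamase reporter assay: HEK293T VDR-UAS-bla cells were exposed to titrated compound alongside 1-alpha,25-dihydroxyvitamin D3 at 3 nM final for 16 h. Values were normalized to the 50 nM agonist control and DMSO basal, with IC50 and efficacy from Hill equation fits.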

Assay [9] shares this target. Nature of the assay: qHTS assay for small molecule agonists of vitamin D receptor signaling (AID 588543).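 Further: 0% = DMSO basal and 100% = reference agonist control.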 The settings on record: HEK293T VDR-UAS-bla, beta-lactamase ratio, 16 h; series mostly up to 76.8 µM. The method in brief: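 Reporter cells (HEK293T, VDR-UAS-bla) were seeded in medium with 2% charcoal-stripped serum and incubated 5 h, then compounds in concentration series were added for 16 h at 37 °C. Stimulation was scaled between DMSO basal and 50 nM 1α,25-dihydroxyvitamin D3.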

Assay [10] addresses Luciferin 4-monooxygenase (Photinus pyralis) (UniProt P08659). Nature of the assay: Biochemical firefly luciferase enzyme assay for NPC (AID 624030; active means well fitted inhibition curve with a large enough effect;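 further: purified P. pyralis luciferase at 10 nM with luciferin and ATP substrate; 0% = DMSO and -100% = full luciferase inhibition by PTC124 control; nearly all actives have a fitted effect of over 70% in size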). Particulars: purified P. pyralis luciferase, luminescence, 5 min; series mostly up to 58.6 µM. The essentials:
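Direct inhibition of firefly luciferase enzyme (10 nM final, 50 mM Tris Acetate) assessed by luminescence within 5 minutes. Percent activity scaled between DMSO and PTC124 positive control, with concentration-effect curves classified by fit quality and response.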

Luciferin 4-monooxygenase (Photinus pyralis), sequence (P08659 whole entry, looked up): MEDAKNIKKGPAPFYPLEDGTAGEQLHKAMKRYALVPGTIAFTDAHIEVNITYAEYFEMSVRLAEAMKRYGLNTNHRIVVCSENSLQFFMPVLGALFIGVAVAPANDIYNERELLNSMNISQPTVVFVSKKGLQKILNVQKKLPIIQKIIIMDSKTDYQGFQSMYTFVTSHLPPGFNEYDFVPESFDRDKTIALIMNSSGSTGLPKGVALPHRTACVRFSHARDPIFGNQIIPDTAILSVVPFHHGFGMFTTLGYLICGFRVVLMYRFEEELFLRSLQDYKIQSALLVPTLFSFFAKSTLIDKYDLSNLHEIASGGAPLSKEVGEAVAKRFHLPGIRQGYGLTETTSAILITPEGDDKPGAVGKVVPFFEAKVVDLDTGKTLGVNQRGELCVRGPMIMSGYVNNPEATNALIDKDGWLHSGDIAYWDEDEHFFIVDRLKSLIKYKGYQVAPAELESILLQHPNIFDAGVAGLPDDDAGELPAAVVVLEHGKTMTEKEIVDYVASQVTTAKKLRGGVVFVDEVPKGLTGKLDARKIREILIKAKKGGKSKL
Voltage-gated inwardly rectifying potassium channel KCNH2 (Homo sapiens), sequence (Q12809 whole entry, looked up): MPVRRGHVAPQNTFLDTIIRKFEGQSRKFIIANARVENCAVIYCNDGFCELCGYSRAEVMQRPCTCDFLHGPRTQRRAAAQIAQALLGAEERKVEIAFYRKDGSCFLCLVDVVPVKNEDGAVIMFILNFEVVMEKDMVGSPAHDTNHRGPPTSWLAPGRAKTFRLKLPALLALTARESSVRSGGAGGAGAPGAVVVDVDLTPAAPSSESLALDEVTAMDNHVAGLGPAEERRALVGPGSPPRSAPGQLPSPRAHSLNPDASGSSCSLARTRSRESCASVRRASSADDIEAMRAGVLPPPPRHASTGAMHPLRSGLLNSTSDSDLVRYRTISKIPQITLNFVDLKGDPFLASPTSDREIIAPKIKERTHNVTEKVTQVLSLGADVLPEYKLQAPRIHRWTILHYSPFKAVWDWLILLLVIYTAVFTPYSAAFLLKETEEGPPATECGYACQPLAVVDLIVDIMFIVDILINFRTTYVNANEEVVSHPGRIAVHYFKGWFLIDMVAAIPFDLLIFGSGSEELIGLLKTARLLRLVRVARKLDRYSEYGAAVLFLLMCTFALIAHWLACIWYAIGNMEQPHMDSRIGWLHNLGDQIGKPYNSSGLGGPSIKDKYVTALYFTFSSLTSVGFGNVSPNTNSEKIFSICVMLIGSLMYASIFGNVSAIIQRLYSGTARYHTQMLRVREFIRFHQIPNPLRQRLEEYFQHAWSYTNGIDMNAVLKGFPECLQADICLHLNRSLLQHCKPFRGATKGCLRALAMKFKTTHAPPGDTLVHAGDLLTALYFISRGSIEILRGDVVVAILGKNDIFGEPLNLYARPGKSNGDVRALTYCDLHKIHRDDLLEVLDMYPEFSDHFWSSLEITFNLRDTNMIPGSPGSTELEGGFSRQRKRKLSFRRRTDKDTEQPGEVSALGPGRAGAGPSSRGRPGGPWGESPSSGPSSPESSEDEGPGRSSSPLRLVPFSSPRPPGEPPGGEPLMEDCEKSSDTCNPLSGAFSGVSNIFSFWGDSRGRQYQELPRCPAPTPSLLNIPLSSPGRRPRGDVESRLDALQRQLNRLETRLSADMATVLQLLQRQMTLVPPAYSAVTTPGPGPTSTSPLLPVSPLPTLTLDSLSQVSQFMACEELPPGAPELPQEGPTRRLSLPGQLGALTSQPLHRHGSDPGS
Vitamin D3 receptor (Homo sapiens), sequence (P11473 whole entry, looked up): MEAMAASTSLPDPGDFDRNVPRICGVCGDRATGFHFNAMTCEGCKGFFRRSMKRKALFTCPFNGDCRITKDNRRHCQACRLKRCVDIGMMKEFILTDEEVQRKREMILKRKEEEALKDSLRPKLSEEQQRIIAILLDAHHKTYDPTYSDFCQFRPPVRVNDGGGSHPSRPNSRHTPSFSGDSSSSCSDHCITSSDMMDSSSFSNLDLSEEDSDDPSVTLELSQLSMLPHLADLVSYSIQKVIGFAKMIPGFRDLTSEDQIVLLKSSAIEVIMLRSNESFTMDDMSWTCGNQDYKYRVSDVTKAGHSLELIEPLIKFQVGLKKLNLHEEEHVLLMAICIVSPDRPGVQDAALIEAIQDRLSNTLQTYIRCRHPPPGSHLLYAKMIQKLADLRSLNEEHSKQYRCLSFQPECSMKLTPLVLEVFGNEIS
Thyroid hormone receptor beta (Homo sapiens), sequence (P10828 whole entry, looked up): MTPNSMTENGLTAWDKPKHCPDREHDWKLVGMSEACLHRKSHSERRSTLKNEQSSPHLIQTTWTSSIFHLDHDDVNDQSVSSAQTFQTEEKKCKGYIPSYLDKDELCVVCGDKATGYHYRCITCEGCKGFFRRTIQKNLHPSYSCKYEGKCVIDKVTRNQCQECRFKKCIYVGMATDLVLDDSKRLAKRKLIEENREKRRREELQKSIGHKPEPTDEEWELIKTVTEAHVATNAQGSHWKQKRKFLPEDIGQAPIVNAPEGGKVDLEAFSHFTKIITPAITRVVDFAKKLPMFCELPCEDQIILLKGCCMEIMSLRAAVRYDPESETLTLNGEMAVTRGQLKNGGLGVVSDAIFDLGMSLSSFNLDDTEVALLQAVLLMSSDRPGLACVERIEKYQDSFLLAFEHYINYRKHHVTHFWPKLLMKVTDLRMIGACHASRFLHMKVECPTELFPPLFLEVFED
Retinoic acid receptor RXR-alpha (Homo sapiens), sequence (P19793 whole entry, looked up): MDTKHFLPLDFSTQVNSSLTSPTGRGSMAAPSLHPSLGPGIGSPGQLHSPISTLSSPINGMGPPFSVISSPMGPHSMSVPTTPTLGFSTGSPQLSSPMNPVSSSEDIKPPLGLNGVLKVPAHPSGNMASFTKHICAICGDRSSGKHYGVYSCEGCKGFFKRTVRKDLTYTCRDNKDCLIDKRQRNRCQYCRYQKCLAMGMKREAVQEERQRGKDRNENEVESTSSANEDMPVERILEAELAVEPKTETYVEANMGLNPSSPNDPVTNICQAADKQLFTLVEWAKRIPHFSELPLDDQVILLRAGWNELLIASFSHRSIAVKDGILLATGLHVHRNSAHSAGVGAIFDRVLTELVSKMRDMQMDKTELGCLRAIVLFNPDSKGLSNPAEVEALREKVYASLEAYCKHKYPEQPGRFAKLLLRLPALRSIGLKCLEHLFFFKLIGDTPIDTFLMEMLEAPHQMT

For `IC(I)I`, the max response was 19.8% in assay [1]; -9.02% and 2.26% in [4]; 21.1% (inactive) and -13.8% (inactive) in assay [5]. Moreover, the call in [2] and in assay [3] was inactive. For the same compound, in [6], the activity change % (negative = inhibition) is 1.7% (inactive) and 9.81% (inactive). In addition, the Potency entry in assay [7] was “inactive”.
For `O=C(O)CCC(=O)C(=O)O`, the outcome in [8], in [9], in assay [2] and in assay [3] was inactive. Moreover, the max response is -2.92% in assay [1], -14.3% in [4] and 8.74% (inactive) in [5]. In addition, the activity change % (negative = inhibition) in assay [6] was 1.53% (inactive). The Potency entry in assay [7] and in [10] was “inactive” throughout.
On to `O=C(O)CN(CCN(CC(=O)O)CC(=O)O)CC(=O)O`, for which the max response in [1] was -4.26% and -8.64%; in [4], -5.66% and -2.36%; in assay [5], -4.8% (inactive) and -20.2% (inactive). For the same compound, the outcome in assay [2] was inactive. In addition, the Potency result in [10] was “inactive”.
Regarding `CO[C@@H]1[C@@H](O[C@@H]2O[C@H](C)[C@@H](O[C@H]3C[C@@](C)(O)[C@@H](OC(=O)CC(C)C)[C@H](C)O3)[C@H](N(C)C)[C@H]2O)[C@@H](CC=O)C[C@@H](C)C(=O)/C=C/C2OC2C[C@@H](C)OC(=O)C[C@H]1OC(C)=O` (stereo not given in full), the Potency result in assay [7] is “inactive”.
For `O=CCCCC=O`, the outcome in [8], in assay [9], in assay [2] and in assay [3] was inactive. In addition, the max response was 18.3% in assay [1], -9.66% in assay [4] and 27.6% (inactive) in [5]. Besides, in assay [6], the activity change % (negative = inhibition) is 0.64% (inactive). Besides, the Potency entry in assay [7] and in [10] was “inactive” in each case.
As to `Nc1ccn([C@H]2CS[C@@H](CO)O2)c(=O)n1`, the outcome in [8], in assay [9], in assay [2] and in [3] was inactive. In addition, the max response is 1% in assay [1], -4.12% in assay [4] and 12.8% (inactive) in assay [5]. In addition, the activity change % (negative = inhibition) in assay [6] is 10.8% (inactive). In addition, the Potency result in assay [7] is “inactive”.
For `CC(=O)O[C@]1(C(C)=O)CC[C@H]2[C@@H]3CCC4=CC(=O)CC[C@]4(C)[C@@]3(F)[C@@H](O)C[C@@]21C`, in [7], the Potency result is “inactive”.
Turning to `CC1=C2[C@@H]([C@H](C)CC[C@H]2/C=C(\C)C(=O)O)[C@H](O)C1`, the max response was 29.1% in assay [1], 6.79% in [4] and -2.22% (inactive) in assay [5]. In addition, the compound was called inactive in assay [2] and in assay [3]. Besides, in [7], the Potency result was “inactive”.
Turning to `Cc1c(C)c2c(c(C)c1O)CC[C@@](C)(CCC[C@@H](C)CCC[C@@H](C)CCCC(C)C)O2`, the Potency result in [7] was “inactive”.
Regarding `CCCCC(CC)COC(=O)CC(C(=O)OCC(CC)CCCC)S(=O)(=O)O` (stereo not given), the result in [9] and in assay [3] was inactive. Moreover, the activity change % (negative = inhibition) in assay [6] was -5.51% (inactive).
Regarding `CC(=O)N(CC(C)C(=O)O)c1c(I)cc(I)c(N)c1I` (stereo not given), in [7], the Potency result was “inactive”.
On the same count and under the same terms, as for `CC(C)C[C@@H]1NC(=O)[C@H](CCCN)NC(=O)[C@H](C(C)C)NC(=O)[C@@H]2CCCN2C(=O)[C@@H](Cc2ccccc2)NC(=O)[C@H](CC(C)C)NC(=O)[C@H](CCCN)NC(=O)[C@H](C(C)C)NC(=O)[C@@H]2CCCN2C(=O)[C@@H](Cc2ccccc2)NC1=O` (cyclo(V[Orn]L[dF]PV[Orn]L[dF]P)), the entry is “inactive”.
As to `C[C@H]1C[C@H]2[C@@H]3CCC4=CC(=O)C=C[C@]4(C)[C@@]3(F)[C@@H](O)C[C@]2(C)[C@@]1(O)C(=O)CO`, the outcome in assay [8] and in assay [3] was inactive. In addition, the max response is 8.66% in [4] and -12.7% (inactive) in [5]. Moreover, the Potency result in assay [7] and in assay [10] was “inactive” throughout.
In the case of `Cc1ccccc1`, the outcome in assay [8], in assay [9], in [2] and in [3] was inactive. Moreover, the max response in [1] was -1.14% and 7.93%; in [4], -4.05% and 9.42%; in assay [5] it was -5.8% (inactive) and 14.2% (inactive). In addition, in assay [7], the Potency result was “inactive”.
Take `CCCCC/C=C\C/C=C\CCCCCCCC(=O)O`: the outcome in assay [8], in assay [9], in assay [2] and in [3] was inactive. The figures for the max response in assay [1], in [4] and in assay [5] were -2.55%, 2.1% and 12.5% (inactive), respectively. Further, in assay [6], the activity change % (negative = inhibition) was 8.73% (inactive) and 0.41% (inactive). Besides, the Potency entry in assay [7] and in assay [10] was “inactive” in each case.
As for `CCCCCCCC(=O)O`, the outcome in assay [8], in [9], in assay [2] and in assay [3] was inactive. In addition, the max response is 23.4% and -6.86% in assay [1]; -6.98% and -8.84% in assay [4]; 18.1% (inactive) and 2.05% (inactive) in assay [5]. The activity change % (negative = inhibition) in [6] is 8.96% (inactive) and 0.409% (inactive). In addition, the Potency entry in [7] and in assay [10] was “inactive” throughout.
Take `O=S(=O)(O)c1ccc2c(N=Nc3ccc(S(=O)(=O)O)c4ccccc34)c(O)c(S(=O)(=O)O)cc2c1`: the Potency result in assay [7] is “inactive”.
As to `CC(O)CO` (stereo not given), the outcome in assay [8], in [9], in assay [2] and in assay [3] was inactive. Besides, the max response in [1] is -9.84% and -15.2%; in assay [4], -2.37% and -5.47%; in assay [5] it was 9.68% (inactive) and 0.556% (inactive). In [6], the activity change % (negative = inhibition) is 11.6% (inactive) and -10.9% (inactive). Further, the Potency entry in assay [7] and in [10] was “inactive” each time.
For `CC1(C)C(C=C(Cl)Cl)C1C(=O)OCc1cccc(Oc2ccccc2)c1` (stereo not given), the outcome in assay [8] was inactive. In addition, the max response in assay [4] was -5.2% [middle of 4 runs]; in assay [5] it was -8.16% (inactive) [middle of 4 runs]. Also, in assay [6], the activity change % (negative = inhibition) is 3.43% (inactive) [middle of 4 runs]. For the same compound, the Potency result in [7] is “inactive”.
Consider `CC(=O)OCC(=O)[C@@]12OC3(CCCC3)O[C@@H]1C[C@H]1[C@@H]3CCC4=CC(=O)C=C[C@]4(C)[C@@]3(F)[C@@H](O)C[C@@]12C`, for which, in assay [7], the Potency result is “inactive”.
Regarding `CC1=CCC(C(C)(C)O)CC1` (stereo not given), the outcome in assay [8], in [9], in [2] and in [3] was inactive. For the same compound, the max response in [1] was -10.8%; in [4], 1.88%; in assay [5] it was -18.6% (inactive). In assay [6], the activity change % (negative = inhibition) is -18.4% (inactive). In addition, the Potency result in [7] was “inactive”.
